Sampled rows, rich in hits. Any-hit rate of the full collection: about 27%.
sEH inh – soluble epoxide hydrolase (human) inhibition; P34913; recombinant human sEH enzymatic activity assay; inhibition, % at 2 µM; 91,000 tested, 0.34% active; in the data active = inhibition above about 80%
Target sequence (P34913 whole entry, looked up): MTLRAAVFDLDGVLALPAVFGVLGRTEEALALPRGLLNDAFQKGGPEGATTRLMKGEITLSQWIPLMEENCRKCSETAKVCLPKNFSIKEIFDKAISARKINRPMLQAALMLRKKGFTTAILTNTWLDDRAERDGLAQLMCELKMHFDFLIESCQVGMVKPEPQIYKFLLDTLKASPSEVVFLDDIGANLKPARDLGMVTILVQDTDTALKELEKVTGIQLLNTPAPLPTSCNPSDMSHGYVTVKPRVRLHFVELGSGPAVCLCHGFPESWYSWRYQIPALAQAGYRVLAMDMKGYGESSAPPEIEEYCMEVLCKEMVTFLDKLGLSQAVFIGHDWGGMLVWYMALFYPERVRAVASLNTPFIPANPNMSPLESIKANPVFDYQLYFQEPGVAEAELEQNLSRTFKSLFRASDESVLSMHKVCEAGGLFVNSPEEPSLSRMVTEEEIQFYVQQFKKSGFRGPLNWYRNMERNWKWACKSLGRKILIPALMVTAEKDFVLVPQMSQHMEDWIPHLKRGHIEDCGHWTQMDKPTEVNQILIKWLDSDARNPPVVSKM
CYP2C19 inhib – blocks human cytochrome P450 2C19. P33261. CYP2C19 Supersomes, luciferin-H EGE luminescence, 30 min. AID 778. 96,000 tested, 21% active. inhibition, % at 5 µM;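 active = CYP2C19 inhibition above a set limit at 5 µM in the primary screen, cut at about 50% in these data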;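 also: plate controls were negative control wells for no effect and 2.5 mM tranylcypromine positive control for full effect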
CYP2C19 act – cytochrome P450 2C19 (human) activation; P33261; recombinant CYP2C19, luciferin-H EGE luminescence; active compounds read high; 0 = fully inhibited enzyme, 1 = untreated enzyme; activation factor at 5 µM; 96,000 tested, under 10 active;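 active = activation factor of at least 2 at 5 µM in the primary screen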;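 also: 0 = wells with 2.5 mM tranylcypromine and 1 = vehicle-only wells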
CYP2C9 act – CYP2C9 (human) activation; recombinant CYP2C9, luciferin-H conversion, luminescence; active compounds read high; factor 1 = untreated enzyme, 0 = blocked; activation factor at 5 µM; 96,000 tested, 1.4% active; AID 1024;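 active = activation factor of 2 or more for CYP2C9 at a 5 µM dose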;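 also: 0 = sulfaphenazole-blocked wells and 1 = vehicle-only wells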
sEH activator – soluble epoxide hydrolase (human) activation; P34913; purified human sEH enzymatic activity, activator screen; activation, % at 2 µM; 91,000 tested, 0.04% active; AID 717; in the data active = activation above about 37%
CYP2C9 inhib – blocks human cytochrome P450 2C9. CYP2C9 Supersomes, luciferin-H conversion, luminescence. 96,000 tested, 20% active. inhibition, % at 5 µM. P11712;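 active = blocking of liver enzyme CYP2C9 beyond about 50% at 5 µM, limit read from the data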
Starred values were filed as active, the others as inactive; . = no result given.

SMILES	sEH inh	CYP2C19 inhib	CYP2C19 act	CYP2C9 act	sEH activator	CYP2C9 inhib
O=C(c1ccccc1)[C@H]1[C@H](c2ccccc2)[C@@]2(N=C(c3ccccc3)OC2=O)C2c3ccccc3C=NN21 (stereo partly specified)	-13	22	0.8	0.9	13	14
Cc1ccnc(NC(=O)COC(=O)C2COc3ccccc3O2)n1 (stereo unspecified)	-6	3	1	0.9	4	5
O=[N+]([O-])c1cc(/C=N/O)ccc1SCc1ccccc1	-4	20	0.8	0.7	3	26
CN1/C(=C/C(=O)c2nc(S(C)(=O)=O)ncc2Cl)C(C)(C)c2ccccc21	-14	9	0.9	0.7	13	32
Nc1c(C(=O)NCc2ccco2)sc2nc(N3CCOCC3)c3c(c12)CCCC3	-11	-7	1.1	0.4	15	56*
CCN(CC)C(=O)C1CCCN(Cc2sccc2C)C1 (stereo unspecified)	-11	11	0.9	1	4	1
CCCc1nc2ccccc2n1CCOc1ccccc1	-20	61*	0.4	0.7	22	34
C=CCSc1nnc(NC(=O)COc2ccc3ccccc3c2)s1	10	26	0.7	0.8	-11	21
COc1ccc(CNC(=O)C(c2ccc(C)o2)N(C(=O)c2csnn2)c2ccc(C(C)C)cc2)cc1 (stereo unspecified)	5	51*	0.5	0.5	-3	52*
Oc1ccc(N2CCN(C(c3cccnc3)c3nnnn3Cc3ccccc3)CC2)cc1 (stereo unspecified)	-12	52*	0.5	0.4	10	57*
CC1CCC(C(=O)NC(C(=O)NCc2cccnc2)C(C)C)CC1 (stereo unspecified)	14	41	0.6	0.3	-16	66*
CN(C1CCS(=O)(=O)C1)S(=O)(=O)c1ccc(C2CCCCC2)cc1 (stereo unspecified)	-6	-7	1.1	0.9	8	9
Cc1ccc(C2(C)NC(=O)N(Cc3c(C)noc3C)C2=O)cc1 (stereo unspecified)	15	53*	0.5	0.9	-14	12
Nc1nonc1C(=O)NC(c1ccccc1)c1ccccc1	7	90*	0.1	0.2	-4	78*
CC1(C)Cc2c(C#N)c(OCC(=O)c3ccccc3)nc(-c3ccoc3)c2CO1	5	13	0.9	1	-4	5
CCOC(=O)C1=C(CNCc2ccc(C)cc2)NC(=O)NC1c1ccc(OC)cc1 (stereo unspecified)	17	22	0.8	0.8	-17	24
Cc1ccc(Cn2nnc3c(=O)n(Cc4cc(C)ccc4C)cnc32)cc1	-2	.	.	.	7	.
COC(=O)c1ccc(NC2CC(=O)N(c3ccccc3C)C2=O)cc1 (stereo unspecified)	-10	60*	0.4	0.8	9	20
COc1cc(NC(=O)c2cnn3c(C)cc(C)nc23)c(OC)cc1Cl	7	22	0.8	0.9	-6	11
O=C(O)CNC(=O)c1ccccc1NC(=O)c1ccco1	6	-4	1	1	-4	0
Cc1c(C(=O)OCCOC(C)C)[nH]c2c1C(=O)CC(c1ccco1)C2 (stereo unspecified)	.	41	0.6	0.3	.	75*
Cc1ccc(S(=O)(=O)c2nc(N3CCOCC3)sc2Cl)cc1	-2	36	0.6	0.9	5	6
C/C(O)=C(\C#N)c1nc2ccccc2[nH]1	-31	4	1	0.7	29	27
CC(C)Sc1nnc([C@H](C)NC(=O)OC(C)(C)C)o1	-9	57*	0.4	0.8	10	24
O=C(c1sc2ccccc2c1Cl)N(Cc1ccco1)C1CCS(=O)(=O)C1 (stereo unspecified)	4	71*	0.3	0.3	-6	70*
SMILES	sEH inh	CYP2C19 inhib	CYP2C19 act	CYP2C9 act	sEH activator	CYP2C9 inhib
CSc1nsc(SC)c1NC(=O)Nc1ccccn1	-8	50	0.5	0.5	7	45
O=C(CSc1nnc(-c2ccc(OC(F)F)cc2)o1)NCc1cccs1	5	64*	0.4	0.7	-6	34
COc1ccc(/C=N/NC(N)=S)cc1OC(=O)c1cccc2ccccc12	2	29	0.7	0.4	-1	58*
COc1cc(OC)cc(C(=O)Nn2c(C)nc3ccccc3c2=O)c1	-6	36	0.6	0.5	7	53*
O=C(Cc1ccc(-n2cccc2)cc1)NC1CCCCC1	54	55*	0.4	0.3	-53	69*
C(=N\n1cnnc1)/c1cccc(OCCOc2ccccc2)c1	8	80*	0.2	0.8	-6	21
N#Cc1nc(-c2cccs2)oc1N1CCN(c2ccccc2)CC1	8	41	0.6	0.6	-4	39
Nc1nc(N)c2sc3nc4c(cc3c2n1)CCC4	1	12	0.9	1	2	0
COc1cc(NS(=O)(=O)c2ccc(N/C=C(\C#N)c3nc4cc(Cl)ccc4o3)cc2)nc(OC)n1	-11	-6	1.1	0.4	13	63*
Cc1cc(C(F)F)nn1CC(=O)NCc1ccccc1F	-16	.	.	.	16	.

Screens as filed in PubChem BioAssay.
